Among all 68,000 compounds or so, about 2,700 (4%) showed an effect of 50% or more. For the sample, strong results were picked, then their nearest neighbours and some compounds at random.
Each compound was assayed on Plasmodium berghei (assay: Screen against P. berghei liver stage (PbLuc), transformed with Luciferase, at 2uM). Details: tested at 2 uM.
Assay type: functional, HepG2

Compound	INHIBITION [%]
Cc1nccn1C1CCCN(C(=O)c2cccc(S(C)(=O)=O)c2)C1 (centres undefined)	5.72
CCc1nn(-c2cc(Oc3cc(C)ccc3C)nc(C)n2)c(N)c1C#N	16.91
CC(C)(C)OC(=O)N1CCC(NCc2cnn(C(C)(C)C)c2)CC1	-13.89
CCCOc1ncccc1CNc1nnc(C)c(C)c1C#N	42.12
CN(C)c1cc(C(=O)N2CCCN(Cc3cscn3)CC2)ccn1	51.21
COc1cc(NC(=O)c2nc3ccccc3n(C)c2=O)cc(OC)c1	-1.01
COc1ccccc1CC(=O)NC(C)c1nc2cccnc2n1C(C)C (centres undefined)	24.44
CC(C)(C)c1nnc(NCC(=O)N2CCc3sccc3C2)s1	33.83
CC(C)CN1CCCn2nc(CNC(=O)Cc3cccc(O)c3)cc2C1	49.95
NC(=O)COc1ccc(CN2CCNC(C(=O)NC3CC3)C2)cc1Cl (centres undefined)	32.69
CCn1c(C2CCN(C(=O)c3ccc4cc[nH]c4c3)CC2)n[nH]c1=O	-9.71
Cc1cccc2nc(CSCC(=O)Nc3nnc(C(C)C)s3)cc(=O)n12	52.21
c1cnn(CC2CN(Cc3ccc(-n4ccnc4)cc3)CCO2)c1 (centres undefined)	53.03
CCCc1nc(CN(CC)C(=O)c2onc3ccccc23)no1	-12.7
CCCN(CC)C(=O)c1cc(Cn2c(C)nc3ccccc32)[nH]n1	38.75
COC1(CNC(=O)c2ccoc2)CCSC1 (centres undefined)	28.5
Nc1cc(N2CCC(c3cc(Cc4ccccc4)n[nH]3)CC2)ccn1	60.35
NC(=O)Cn1c(SCc2noc(-c3ccsc3)n2)nnc1C1CC1	-2.44
O=C1CC(NCc2ccncc2)CN1Cc1cccc(F)c1 (centres undefined)	-12.82
Cn1cccc1C(=O)N1CC2(CCN(C(=O)c3cccnc3)C2)C1	21.77
CN1CCOC(CNCc2csc(C3CCCCC3)n2)C1 (centres undefined)	16.84
O=C(O)c1cc(-c2cc[nH]n2)cc(S(=O)(=O)N2CCCCCC2)c1	23.17
Cc1cc(C)nc(N2CCCC(c3cccc(-n4ccnc4)n3)C2)n1 (centres undefined)	-2.89
CSC1=Nc2c(cnn2-c2ccc(C)cc2)C2=NCCCN12	44.7
Cc1ocnc1C(=O)N1CCC2(CC1)c1nc[nH]c1CCN2CC(C)C	52.83

Compound	INHIBITION [%]
Nc1cc2c(nn1)CCN(C(=O)c1cccc3c1OCO3)C2	4.55
O=C(c1ccco1)N1CCOCC2(C1)CN(c1ccccc1)C(=O)CO2 (centres undefined)	16.48
CCS(=O)(=O)NCc1cc(Br)c(OC)c(OC)c1	68.69
COCCC1(CO)CCCN(Cc2ccc(C(F)(F)F)nc2)C1 (centres undefined)	26.66
CC(=O)N1CCC(Cc2ccc(-c3ccnn3C)nc2)CC1	35.19
CN(C)C1CCCN(C(=O)NCCC(C)(C)C)C1 (centres undefined)	28.95
CN1CCc2[nH]nc(C(=O)N3CCCC4(CN(C)C(=O)O4)C3)c2C1 (centres undefined)	-15.16
Cc1cc(CN2CCN(C(=O)NCc3ccc(C)s3)CC2)on1	6.63
CC1CN(c2ncnc3c2cnn3C)CCN1c1nccs1 (centres undefined)	57.16
Cc1ccc(CNC(=O)NC2CCCN(c3ncccn3)C2)n1C (centres undefined)	30.83
C=C(C)CNc1ccc(C(=O)N(CC)Cc2nccn2C)cn1	-13.51
Cn1cccc1CN1CCC2(CCCN(C(=O)Cc3cccnc3)C2)C1 (centres undefined)	-4.92
CN(CCn1ccnc1-c1ccccn1)S(C)(=O)=O	35.52
CCOC(=O)N1CCN(c2nc(NCCCO)c3ccccc3n2)CC1	7.14
CS(=O)(=O)NCCNc1ncnc2cccc(F)c12	17.73
Cc1ncc2c(c1CNC(=O)C1(C)CCCO1)CCNC2 (centres undefined)	21.72
Cc1cc(C)n(CC2(CNC(=O)C(c3ccccc3F)N(C)C)CC2)n1 (centres undefined)	55.85
CC(=O)N[C@H]1CCO[C@@H](c2cccc(NC(=O)c3ccc(=O)[nH]n3)c2)C1	-3.15
C[C@@H]1CN(Cc2ccccc2)CCN1C(=O)NCc1nccs1	14.83
CN(CC(N)=O)C(=O)CCCn1ccc2cc(Cl)ccc21	28.42
Cc1ncsc1C(=O)NC1CCN(Cc2cccc3c2OCCO3)CC1	21.83
CCC(CC)NC(=O)Cn1cc(-c2ccccc2)cn1	-9.17
COCCC(=O)NCCn1nc(C2CCNC2)c2cccnc21 (centres undefined)	49.9
CCC(=O)N1CCCC1c1nccnc1Nc1nc(C)cc(C)n1 (centres undefined)	44.72
Cc1cnn(CC2CN(Cc3cccc(C(=O)N(C)C)c3)CCO2)c1 (centres undefined)	18.46

Compound	INHIBITION [%]
COc1cccc2c(=O)n(CCN3CCNCC3)cnc12	50.61
CNc1cc(C)nc(C2CN(Cc3cc[nH]n3)CCO2)c1 (centres undefined)	21.37
COc1ccc(C(C)N2CCN(Cc3nccn3C)CC2)cc1Cl (centres undefined)	18.31
Cc1ccc(OCCNC(=O)C(C)n2cncn2)cc1 (centres undefined)	42.11
CN(CCc1cccs1)C(=O)Nc1cccc(S(C)(=O)=O)c1	-7.16
Cn1cc(-n2cc3nc(N4CCOCC4)[nH]cc-3c2=O)cn1	13.95
CCc1cnc(N2CCc3ncnc(N4CCN(C)CC4)c3CC2)nc1	-64.85
CCC(CC)NC(=O)c1ccc2nnc(C3CCN(C(C)=O)C3)n2c1 (centres undefined)	30.75
CCn1cc(NC(=O)NCC(C)O)cn1 (centres undefined)	62.13
CCN1CCCC(O)(CNCc2ccccn2)C1 (centres undefined)	-36.39
Cc1cc(CCC(=O)N2CCOCC2)ccc1Br	33.64
O=C(c1ccc(O)nc1)N1CCc2ccc(O)cc2C1	55.39
Cc1n[nH]cc1CNC1CCN(c2ccc(F)cc2)CC1	-13.72
COc1cccc(-c2noc3c2CN(c2ncnc4c2CCC4)CC3)c1	62.51
CCN1CCOCC2(CCCN(C(=O)c3cccc(O)c3)C2)C1 (centres undefined)	24.36
COc1ccc(CCNC(=O)C2CCOC2)c(Cl)c1 (centres undefined)	-7.69
CN1CCc2[nH]cnc2C12CCN(C(=O)CCc1cccs1)CC2	46.51
CCn1ccnc1CN1CCN(C(C)C(=O)NCc2ccco2)CC1 (centres undefined)	-17.18
CC(=O)N1N=C(c2ccco2)OC1C(=O)NCCc1ccc(F)cc1 (centres undefined)	58.6
CCN(CC)C(=O)[C@@H]1C[C@@H](N)CN1C(=O)c1cc2c([nH]c1=O)CCC2	56.16
c1ccn(Cc2nnc3n2CCCN(Cc2ccoc2)C3)c1	18.31
CCc1nc(CNC(C)(CO)C2CCCCC2)no1 (centres undefined)	17.89
Cc1ccc(CNC(=O)NC2CCN(CC(F)F)CC2)cc1	-5.19
CCCS(=O)(=O)N1CCOC2(CCCN(c3ccc(C)nn3)C2)C1 (centres undefined)	-15.73
COC(=O)CCNC(=O)c1cnc(Cc2ccc(F)cc2)s1	-9.47

Compound	INHIBITION [%]
CS(=O)(=O)N1C[C@H]2CC[C@@H](C1)N(C(=O)CCc1n[nH]c3c1CCCC3)C2	-4.58
CCOc1cc(CN(C)CC(=O)O)ccc1OC(F)F	78.96
Nc1ncc(-c2ccc(F)cc2)c(C2CCCNC2)n1 (centres undefined)	54.2
CCOC(=O)C1CCN(C(=O)CN2CCCC2c2ccccc2C)CC1 (centres undefined)	-16.19
CCn1cc(NC(=O)CN2CCC(Oc3ccccc3C)CC2)c(C)n1	45.49
Cc1cc(C)n(C2CN(Cc3noc(C4CC4)n3)C2)n1	-14.28
O=C(NCc1cnn2cccnc12)C1CC2(CCNCC2)CN1 (centres undefined)	-1.33
COCCC(=O)N1CCc2cc(Cl)cc(Cl)c2C1	-10.6
Cc1ncc(CN2CCN(c3ccc4nncn4n3)C(C)C2)s1 (centres undefined)	64.71
CC/N=c1\nc(NCC)nc2n1C(O)(Nc1cc(Cl)ccc1Cl)CS2 (centres undefined)	28.5
CCc1cnc(CNC(=O)NC2CC(C)(C)OC2(C)C)s1 (centres undefined)	-1.45
CC(C)c1nnc2n1CCN(CC(=O)N1CCc3ccccc3C1)C2	54.92
CS(=O)(=O)N[C@@H]1CCO[C@]2(CCN(C(=O)c3cscn3)C2)C1	23.1
CC(C)N1CCO[C@H]2CN(C(=O)c3ccoc3)C[C@H]21	-17.23
Cc1[nH]c2ccccc2c1-c1ccnc(NCCN2CCCCC2)n1	-2.21
COc1cc(C#N)ccc1OCC(=O)NS(=O)(=O)c1ccccc1	-0.89
CCc1ncc(C(=O)N2CCCCC2Cn2cccn2)s1 (centres undefined)	63.95
O=C1N(CC2CC2)CCC12CCN(c1ncccn1)CC2	8.37
CCC(=O)N1CCCC(c2cc(Nc3ncccn3)nc(C)n2)C1 (centres undefined)	11.08
O=C(Cn1cc(C(=O)O)ccc1=O)NCc1ccc(F)c(Cl)c1	11.14
N#Cc1ccc(N2CCCN(CCCn3cncn3)CC2)cc1	-27.36
CC(C)C[C@H](Nc1nc(C2CCCC2)nc2c1cnn2C)C(N)=O	52.38
Cc1cccc(CN2C[C@@H]3CN(C(=O)C4CC=CC4)C[C@@H]3C2=O)n1	54.01
O=C1CCN(C(=O)C2(c3ccc(F)cc3)CCOCC2)CCN1	63.46
